# Test results taken from ChEMBL document CHEMBL5308541, “MAIP: An Open-Source Tool to Enrich High-Throughput Screening Output and Identify Novel, Druglike Molecules with Antimalarial Activity” (ACS Med Chem Lett, 2023).
# About 410 (8.5%) of roughly 4,800 compounds showed an effect of 50% or more. Only a selection was taken, and strong results are over-represented in it overall.
# Tested on: Plasmodium falciparum
# Experiment: Confirmatory screen in NF54 pLDH assay, in single point, at 2uM, 72h
# Assay type: functional, Erythrocyte
# Conditions: timepoint 72 hour
row,Structure (SMILES),% Inhibition [%]
1,CCN1C[C@H](Nc2nc(C)nc3sccc23)[C@@H](OC)C1,101
2,Cc1ocnc1CNC[C@H](O)c1ccc(Cl)c(Cl)c1,97
3,Cc1cnccc1NCCNCc1cnc(N2CCCCC2)nc1,62
4,Cn1nnc(C(=O)N2CCCCC23CCCCCC3)n1,59
5,OC1(c2ccc(Cl)cc2)CCN(C[C@@H]2CCCN3CCCC[C@H]23)CC1,88
6,CCCN1CCC(Nc2cc(C)nc3ccccc23)CC1,89
7,Cc1cnccc1N1CCCN(Cc2ccccc2OCCN2CCN(C)CC2)CC1,102
8,O=C(NCCNc1ccnc2ccncc12)c1ccc(C(F)(F)F)cc1,43
9,Nc1ccnc2ccc(-c3ccc(C(=O)NCC4CCOCC4)cc3)cc12,102
10,COC(=O)c1cn(CCNc2ccnc3cc(Cl)ccc23)cc2c(O)nnc1-2,103
11,CCNc1nc(C)cc(Nc2ccc(NC(=O)Nc3ccc(F)cc3F)cc2)n1,99
12,CN1CCC(N2CCC(NC(=O)c3ccc(S(=O)(=O)N(C)C4CCCCC4)cc3)CC2)CC1,39
13,CN(Cc1cn(CC(N)=O)c2ccccc12)CC1CCN(CCc2ccc(F)cc2)CC1,41
14,O=C(NCc1ccc(OC(F)(F)F)cc1)N(CCN1CCCC1)[C@H]1CCCNC1,33
15,CN1CCC(Oc2ccc(NC(=O)c3cn4ccnc4s3)cn2)CC1,92
16,CN(C)CCN1CCC(CNCc2ccc3ncccc3c2)CC1,29
17,Cc1cccc(Nc2ccnc(Nc3ccc(N4CCN(C)CC4)cc3)n2)c1,99
18,CCc1oc2ccccc2c1CNC[C@H](O)c1ccc(Cl)cc1,99
19,Cc1ccc(-c2cccc3c(C(=O)NCCCN4CCC(N5CCCCC5)CC4)cc(C)nc23)cc1,103
20,CN(C)C1CCN(CCN[C@H]2CCc3ccc(F)cc32)CC1,97
21,Cc1ccccc1-c1cccc(N2CCC(NCC3CCNCC3)CC2)c1,100

row,Structure (SMILES),% Inhibition [%]
1,COc1ccc2nc3cc(Cl)ccc3c(O)c2c1,39
2,c1ccc2c(c1)CN(c1ncnc3[nH]ccc13)CC1(CCOCC1)O2,-5
3,CCOc1cc(C(=O)NC2CCN(CC3CCCC3)CC2)cc(-c2ccccc2)c1OC,99
4,CN1CCC[C@H](CN2CCN(Cc3cc4n(n3)CCCNC4)CC2)C1,-7
5,CNc1nc(N2CCN(CC(=O)NC3CCCCC3)CC2)nc2ccccc12,26
6,Cc1cc(NC[C@H](O)COc2ccc(F)cc2)nc2ccccc12,81
7,Nc1ccc(Nc2ccc(F)cc2)c2ccncc12,70
8,Cc1cc(N2CCC(NCCCN3CCCc4ccccc43)CC2)nc(N)n1,88
9,COc1ccnc(NCCCc2nc(-c3ccncc3)cs2)n1,64
10,Oc1ccc(OC(F)(F)F)cc1-c1ccc2nccn2n1,92
11,c1ccc(-c2nc3c(c(NCCNc4ncccn4)n2)CCC3)nc1,23
12,O=C1CN(C(=O)c2ccnc3ccccc23)CCN1Cc1ccccc1F,63
13,CN1CCC(N(C)C[C@H](Nc2ncnc3ccccc23)c2ccccc2)CC1,102
14,CN(C)Cc1cccc(CCNCc2csc(-c3ccc(C(F)(F)F)cc3)n2)c1,88
15,CN1CCN(CC2CCN(c3ccnc4ccccc34)CC2)CC1,103
16,Cc1cc(N2CCC(Nc3ccnc4ccncc34)CC2)nc(C)n1,7
17,NC(=O)[C@]1(O)CCN(c2ccnc3ccc(Oc4ccccc4)cc23)C1,33
18,Nc1ccnc(-c2cccc3[nH]ccc23)c1,0
19,N#Cc1cccc(Cl)c1N1CCC(N2CCCC2)CC1,38
20,O[C@@]1(c2c[nH]nn2)CCN(c2ccnc3cc(Cl)ccc23)C1,98
21,O=C1C2CCCCC2C(c2c(-c3ccccc3)[nH]c3ccccc23)N1Cc1ccccc1 (configuration not stated),33

row,Structure (SMILES),% Inhibition [%]
1,Cc1nc2ccc(CNC3CCN(c4ccc(F)c(F)c4)CC3)cc2[nH]1,64
2,Cc1ccc2[nH]c(CNC[C@@H](CO)C3CCC3)cc2c1C,80
3,COC(CN(Cc1nc(N)nc(Nc2ccc(C)cc2)n1)Cc1nc(N)nc(Nc2ccc(C)cc2)n1)OC,94
4,Cc1nc(N2CCN(C)CC2)cc(N2CCN(S(=O)(=O)c3ccccc3C(F)(F)F)CC2)n1,56
5,FC(F)(F)c1ccc(N2CCC[C@H](NC3CCN(Cc4ccco4)CC3)C2)nc1,38
6,O=C(CCc1nnc(-c2ccc(-c3ccccc3)cc2)o1)NC[C@@H]1CCCN2CCCC[C@H]12,86
7,Cc1cc(N2CCC(NCCc3c[nH]cn3)CC2)nc(-c2ccccc2)n1,11
8,Fc1cccc(Cl)c1CN1CCC(NC[C@H]2CCCOC2)CC1,21
9,COCCN1CC[C@H](CN(C)c2ccnc3cc(Cl)ccc23)C1,102
10,Cc1cc(C)c(CN2CCN(C)CC2)cc1CNCCCn1ccnc1C,44
11,CN(C)C1(CNc2nc(C(F)(F)F)nc3cc(F)ccc23)CCCCCC1,57
12,CCc1cc(Nc2ccc(N3CCOCC3)nc2)nc(-c2ccncc2)n1,42
13,Cc1cnccc1NCCNCc1ccc(OC(C)C)c(Cl)c1,84
14,O=C(NC1CCN(CCOc2ccc(Cl)cc2)CC1)c1c[nH]c2ccncc2c1=O,100
15,CNc1nc(C)cc(N[C@@H]2COc3ccccc3C2)n1,89
16,Oc1cccc2c1CCC[C@@H]2NCc1ccc2occc2c1,55
17,COc1cc2nc(-c3ccc(F)c4cccnc34)nc(N)c2cc1OC,102
18,Cc1cc(N2CCC(NC3CCNC(c4ccccc4)C3)CC2)nc(C)n1 (configuration not stated),33
19,COCCN1CCC[C@H](CNCc2cnn(-c3ccc4ccccc4c3)c2)C1,13
20,Cc1cc(NCCCN2CCC[C@H](O)C2)c2cc(F)ccc2n1,31
21,FC(F)(F)c1ccc(-c2c(-c3ccccc3)ncn2Cc2ncn[nH]2)cc1,7

row,Structure (SMILES),% Inhibition [%]
1,CN(C[C@H](O)COc1ccccc1CN1CCC(c2ccncc2)CC1)C1CCCCC1,84
2,O[C@@H](CNCc1cc2cc(Cl)c(Cl)cc2[nH]1)c1ccc(F)cc1,80
3,Cc1ccc2nc(CCCNC3CCN(c4cc(C)nc(N)n4)CC3)oc2c1,59
4,O=C(NCc1ccc(N2CCNCC2)c(F)c1)c1ccc(-c2noc(C(F)(F)F)n2)cc1,54
5,COc1ccc(-c2cncc(C(=O)NCC3CCN(CCN(C)C)CC3)c2)cc1,96
6,CC(C)c1ccc(-c2nc(CN3CCCCC3)cc(CN3CCCCC3)c2O)cc1,92
7,CCc1ccc2ncnc(NCCCN3CCN(CCO)CC3)c2c1,85
8,CCN(Cc1cnn(-c2cccc(Cl)c2)c1)CC1CCN(C2CCN(C)CC2)CC1,92
9,CCN1CCN(c2ccc(CNCc3cccc(O)c3)cc2F)CC1,85
10,O[C@H]1CCN(Cc2cccc(NCc3cn4ccnc4s3)c2)C1,45
11,O=C(Nc1cncnc1N1CCCC1)c1cc(F)cc2[nH]cnc12,-8
12,CC(C)c1ccc(CN2CCC[C@@](O)(CNCCN3CCNCC3)C2=O)cc1,29
13,CCCC(=O)NC1COCC1Cc1ccncc1 (configuration not stated),86
14,Cc1c(CN2CCC(O)(Cn3ccnc3)CC2)[nH]c2c(Cl)cccc12,99
15,Cc1cc(NC[C@H]2CN(CC(C)C)CCO2)c2ccccc2n1,28
16,Cc1cc(N2CCC(NC3CCCC3Cc3ccc(F)cc3)CC2)nc(N)n1 (configuration not stated),103
17,NCCCCc1c(-c2cccnc2)[nH]c2c(Cl)cc(Cl)cc12,75
18,Clc1ccc2[nH]c3c(c2c1)CCCC3NC1CCN(C2CCOC2)CC1 (configuration not stated),96
19,CC(C)c1ccc(-c2noc(CCN3CCN(CCCN(C)C)CC3)n2)cc1,30
